Screens from PubChem BioAssay.
USP17 block: inhibitors of human USP17 deubiquitinase; Ubiquitin carboxyl-terminal hydrolase 17-like protein 5 (Homo sapiens), A8MUK1; 47,000 tested, 6.5% active; purified USP17, Ub-rhodamine cleavage fluorescence, 3 h; inhibition, % at 50 µM
OTUD3 inh: inhibitors of human OTUD3 deubiquitinase; 47,000 tested, 0.7% active; purified OTUD3, Ub-rhodamine fluorescence, 2 h; inhibition, % at 25 µM; OTU domain-containing protein 3 (Homo sapiens), Q5T2D3
USP28 block: inhibitors of human USP28 deubiquitinase. inhibition, % at 25 µM. purified USP28, Ub-rhodamine cleavage fluorescence, 30 min. AID 1645857, 2021. Ubiquitin carboxyl-terminal hydrolase 28 (Homo sapiens), Q96RU2. 47,000 tested, 3% active
USP30 block: inhibitors of human USP30 deubiquitinase | Ubiquitin carboxyl-terminal hydrolase 30 (Homo sapiens), Q70CQ3 | 47,000 tested, 5.3% active | inhibition, % at 25 µM | purified USP30, Ub-rhodamine cleavage fluorescence | AID 1645860, 2021
Target sequence (Q70CQ3 whole entry, looked up): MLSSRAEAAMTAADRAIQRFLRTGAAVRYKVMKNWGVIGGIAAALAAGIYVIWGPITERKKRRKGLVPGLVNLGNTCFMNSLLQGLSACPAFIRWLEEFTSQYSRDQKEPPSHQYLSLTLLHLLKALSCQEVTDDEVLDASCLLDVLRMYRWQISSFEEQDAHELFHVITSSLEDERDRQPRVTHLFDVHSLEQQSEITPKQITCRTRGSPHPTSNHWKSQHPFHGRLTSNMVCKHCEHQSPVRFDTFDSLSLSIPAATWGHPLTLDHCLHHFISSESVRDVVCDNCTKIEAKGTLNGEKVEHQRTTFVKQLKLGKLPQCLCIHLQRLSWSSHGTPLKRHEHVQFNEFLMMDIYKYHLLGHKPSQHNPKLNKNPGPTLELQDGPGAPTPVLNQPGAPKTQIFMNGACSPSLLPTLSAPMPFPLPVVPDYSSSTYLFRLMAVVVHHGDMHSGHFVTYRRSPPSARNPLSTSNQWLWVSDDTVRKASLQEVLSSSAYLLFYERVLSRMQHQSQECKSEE
Hits are given with their value; – = inactive; · = not tested or not shown. This is a sample that favours compounds with a hit; in the whole collection about 11% have one here. Rule as the data show it: active = inhibition above about 30%; inactive = the rest.

SMILES | USP17 block | OTUD3 inh | USP28 block | USP30 block
COc1cc(NC(=O)CSc2cc(=O)n(C)c3cc(Cl)ccc23)cc(OC)c1OC | – | – | – | –
CCc1ccc(NC(=O)CSc2ncc(S(=O)(=O)c3ccccc3)c(=O)[nH]2)cc1 | – | – | – | 38
Cc1ccc(NC(=O)c2cc(-c3cccnc3)n[nH]2)cc1F | 40 | – | 34 | 49
O=C(NCCc1cccc(F)c1)[C@@H]1Cc2c([nH]c3ccccc23)C2c3ccccc3C(=O)N21 (stereo partly drawn) | – | – | – | –
COc1ccc(N(C)S(=O)(=O)c2cccc(C(=O)OC(C)C(=O)Nc3cccc(C(C)=O)c3)c2)cc1 (stereo not drawn) | – | – | – | –
O=C(c1ccccc1F)N1CCCC(Cc2cc(-c3ncc[nH]3)ncn2)C1 (stereo not drawn) | – | – | – | –
O=C(CN1CCCCCC1)Nc1nc(-c2ccc3c(c2)CCN3C(=O)C2CC2)cs1 | – | – | – | –
Cc1nc(-c2cnccn2)n(CC(=O)Nc2cccc(F)c2)c(=O)c1C | – | – | – | –
Brc1ccc(Sc2cnns2)cc1 | – | – | 38 | –
COc1cc(N)c(Cl)cc1C(=O)OCC(=O)Nc1ccc(N2CCOCC2)cc1 | 38 | – | – | –
COc1ccc(C(=O)N(Cc2ccccc2)C(C)(C)c2ccccc2)c(OC)c1 | – | – | – | 44.2
COc1c(O)c(C)c(C)c(O)c1OC (tested in a mixture with another compound) | – | – | – | –
Cc1ccccc1C(=O)Nc1ccc2c(c1)C(=O)N(C)c1ccccc1O2 | – | – | 40.2 | –
CC(C)c1ccc(NC(=O)COc2nncc3ccccc23)cc1 | – | – | – | 33
COc1ccc(N(CC(=O)NC2CCCCC2)C(=O)c2ccc(-c3ccccc3)[nH]2)cc1OC | 78 | – | – | –
CCN(C(=O)c1cc2c(Cl)nc3ccccc3c2s1)c1ccccc1F | – | – | – | 71
Cc1ncoc1C(=O)N[C@@H]1C[C@@H](Oc2cccc(F)c2)[C@H](O)[C@H]1N1CCOCC1 | – | – | – | –
COc1ccc(NC(=O)c2cc(-c3cccnc3)n[nH]2)cc1Cl | 44 | – | 91 | 94
O=C(NCc1ccc(Br)cc1)C1CCN(c2nc3nc[nH]c(=O)c3s2)CC1 | – | – | – | –
Cc1ccc2nc(N(CCCN(C)C)C(=O)COc3ccccc3)sc2c1 | 36 | – | – | 41
COc1ccc(C(=O)CSc2ccc3nnc(-c4cccc(F)c4)n3n2)cc1 | – | – | – | –
CC(OC(=O)C1CCN(C(=O)c2ccc(Cl)cc2)CC1)C(=O)Nc1ccc([N+](=O)[O-])cc1C(F)(F)F (stereo not drawn) | – | – | – | –
Cc1cccc(-n2c(=O)[nH]c3c(C(N)=O)nc(C4CCCCC4)nc32)c1 | – | – | – | 49
CC1(c2ccccc2Cl)NC(=O)N(CC(=O)Nc2ccccc2F)C1=O (stereo not drawn) | – | – | – | –
Cc1ccc(Cn2cnc3c(nnn3-c3cccc(F)c3)c2=O)cc1 | 47 | – | – | –
SMILES | USP17 block | OTUD3 inh | USP28 block | USP30 block
c1ccc(-c2nnc3ccc(SCc4ccccn4)nn23)cc1 | – | – | 31 | –
CC1CCN(C(=O)c2cnc3ccccc3c2S(=O)(=O)c2ccc(Cl)cc2)CC1 | – | – | – | 38
CC(Oc1nncc2ccccc12)C(=O)Nc1ccc(Cl)cc1Cl (stereo not drawn) | 67 | – | – | 72
Cc1nn(-c2ccccc2)c2nc(C3CCN(C(=O)c4n[nH]c5c4CCC5)CC3)ccc12 | – | – | – | 38
Cc1ccc(NC(=O)CCc2nc(-c3cccnc3)no2)c(Cl)c1 | – | – | – | –
CNc1nc2c(c(=O)n1-c1ccccc1)CN(C(=O)c1ccccc1)CC2 | – | – | – | –
O=C(Nc1cccc(Br)c1)c1cc(-c2cccnc2)n[nH]1 | – | – | 43 | 71
CC(=O)Nc1c(-c2ccc(F)cc2)c(C)nn1-c1ccc(C(=O)NCc2ccccn2)cc1 | – | – | – | –
CCc1nc(SCC(=O)NC2CCCCC2)c2oc3ccccc3c2n1 | – | – | – | –
Cc1ccc(CNC(=O)c2ccc(N3C(=O)C(C)CS3(=O)=O)cc2)cc1 (stereo not drawn) | – | – | – | –
O=S(=O)(NC1CC1)c1ccc(S(=O)(=O)N2CCN3CCCC3C2)cc1 (stereo not drawn) | – | – | – | –
CC(=O)c1ccc(-n2ccc3nc(N4CCCC4)ncc3c2=O)cc1 | – | – | – | –
O=C(Cn1c(=O)n(CCCC(=O)NC2CCN(Cc3ccccc3)CC2)c(=O)c2ccccc21)Nc1cccc(Cl)c1 | – | – | – | –
Cc1cc(C)n(-c2ccc(C(=O)NCc3cn4cc(C(F)(F)F)cc(Cl)c4n3)cc2)n1 | 37 | – | – | –
CCOC(=O)CC(NC(=O)CCc1c(C)nc2c(c1C)c(=O)n(C)c(=O)n2C)c1ccc(C)cc1 (stereo not drawn) | – | – | – | 31.3
COc1ccc(-c2noc(CCC3CCCC3)n2)cc1OC | – | – | – | –
Cc1cc(-c2cnc(C)nc2-c2ccc(CNC(=O)c3cccnc3)cc2)on1 | – | – | – | –
N#Cc1cccc(C(=O)Nc2cccc(Oc3ccccc3)c2)c1 | – | – | – | –
COc1ccc(Cl)cc1NC(=O)CN1C(=O)CC(c2ccccc2)S(=O)(=O)c2ccccc21 (stereo not drawn) | – | – | – | –
O=C(C1=C(O)C(=O)N(CCCN2CCOCC2)C1c1ccco1)c1cc2ccccc2o1 (stereo not drawn) | – | – | – | –
CCOc1ccc(NC(=O)Cn2c(=O)n(CCCCC(=O)NCCc3ccccc3)c(=O)c3ccccc32)cc1 | – | – | – | –
COC(=S)NC(=O)/C=C/c1ccccc1 | – | – | – | 32
O=C(NC1CCCCCC1)c1cc(-c2cccnc2)n[nH]1 | – | – | – | –
COc1ccccc1NC(=O)c1ccc(Cn2nc(C)c(Cl)c2C)cc1 | – | – | – | –
CCc1ccc(OCC(=O)Nc2cccc(-c3nc4ccccc4s3)c2)cc1 | – | – | – | 36
SMILES | USP17 block | OTUD3 inh | USP28 block | USP30 block
COc1ccc(C(=O)Nc2ccc(Cn3cncn3)cc2)cc1F | – | – | 35 | –
CCN(CC)C(=O)Cn1cc(S(=O)(=O)Cc2ccccc2Cl)c2ccccc21 | 37.7 | – | – | –
COc1cc(N)c(Cl)cc1C(=O)OCC(=O)NCc1ccc2c(c1)OCO2 | – | – | – | –
CC(C)c1ccc(NC(=O)c2cc(-c3cccnc3)n[nH]2)cc1 | – | – | 37 | 46
COc1ccc2c(c1)CCc1c-2n[nH]c1C(=O)NCCN1CCOCC1 | – | – | – | –
COC(=O)c1ccc(CSc2nc3c(-c4ccccc4)cn(C)c3c(=O)n2C(C)C)o1 | – | – | – | –
CC(C)Cc1nc2oc3c(N(C)CCO)ncnc3c2c2c1CCC2 | – | – | 40 | 91
COc1cc(C2C3=C(CC(c4ccco4)CC3=O)Nc3ccccc3N2C(=O)CCC(=O)O)cc(OC)c1OC (stereo not drawn) | – | – | – | –
COc1ccc2c(c1)CCc1c-2n[nH]c1C(=O)Nc1ccccc1OC | 50 | – | – | –
